Experimental data: PubChem BioAssay (EPA / NIEHS)
Where “and” joins values, the source holds several entries; their conditions need not be identical. Equal entries are not always repeated. Inconclusive results are not listed. Some structures have more than one record in an assay (separate samples or runs), and their calls can disagree. Calls of active or inactive are those of the source. The calls were made as follows: active = hit-call score of the fitted dose curve at least 0.9, where 1 is the maximum; inconclusive = response in the unintended direction; inactive = score below 0.9.

What was measured:
[1] = molecular target: human Vascular Endothelial Growth Factor Receptor 3 (VEGFR3), FLT4 (gene 2324) (UniProt P35916); experiment: NVS_ENZ_hVEGFR3: NovaScreen (NVS) Enzymatic Assay for human Vascular Endothelial Growth Factor Receptor 3 (VEGFR3) (AID 2283229)
Outline: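 Cell-free recombinant VEGFR3 kinase reaction with fluorescent substrate, read 1 h after dosing by electrophoretic mobility shift separation of substrate and product. Single-concentration duplicate screen at 25 uM, then concentration-response up to 50 uM; loss of activity versus DMSO.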

[2] = molecular target: human Vascular Endothelial Growth Factor Receptor 2 (VEGFR2), KDR (gene 3791) (UniProt P35968); experiment: NVS_ENZ_hVEGFR2: NovaScreen (NVS) Enzymatic Assay for human Vascular Endothelial Growth Factor Receptor 2 (VEGFR2) (AID 2283230)
Outline: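 Cell-free recombinant VEGFR2 kinase, fluorescent substrate with electrophoretic mobility-shift separation; read 1 h after dosing. Screened at 25 uM in duplicate, hits to concentration-response up to 50 uM; loss-of-signal versus DMSO.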

[3] = molecular target: sheep Cyclooxygenase-2 (Cox2), PTGS2 (gene 443460) (UniProt P79208); experiment: NVS_ENZ_oCOX2: NovaScreen (NVS) Enzymatic Assay for sheep Cyclooxygenase-2 (Cox2) (AID 2283231)
Outline: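 Compounds were first run at 25 uM in duplicate against tissue-extracted ovine COX-2; those passing a preset inhibition threshold went to singleton concentration-response testing with a 50 uM maximum. Read-out: absorbance at 0.66 hour.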

[4] = molecular target: rat Catechol-O-Methyl Transferase (COMT), Comt (gene 24267) (UniProt P22734); experiment: NVS_ENZ_rCOMT: NovaScreen (NVS) Enzymatic Assay for rat Catechol-O-Methyl Transferase (COMT) (AID 2283235)
Outline: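 Cell-free enzyme activity with protein extracted from rat dorsal striatum, measured by HPLC with absorbance detection. Compounds screened at 25 uM in duplicate; actives then run in concentration-response up to 50 uM, loss of signal versus DMSO.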

[5] = molecular target: sheep Cyclooxygenase-1 (Cox1), PTGS1 (gene 443551) (UniProt P05979); experiment: NVS_ENZ_oCOX1: NovaScreen (NVS) Enzymatic Assay for sheep Cyclooxygenase-1 (Cox1) (AID 2283239);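 also: actives reduce cyclooxygenase activity so potencies are for inhibitors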
Outline: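 Native ovine seminal vesicle protein serves as enzyme source in this biochemical assay. Colorimetric signal is recorded 0.66 h after chemical addition, and decreases versus the DMSO control define activity.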

[6] = molecular target: human Serotonin, 5-Hydroxytryptamine Receptor 2A (5HT2A), HTR2A (gene 3356) (UniProt P28223); experiment: NVS_GPCR_h5HT2A: NovaScreen (NVS) G Protein-Coupled Receptor Assay for human Serotonin, 5-Hydroxytryptamine Receptor 2A (5HT2A) (AID 2283249)
Outline: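 Human cortex membranes, cell-free radioligand binding; filter-based scintillation read 1.5 h after dosing. Duplicate screen at 25 uM first; displacement of specific binding (loss of signal) versus DMSO.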

[7] = molecular target: human Serotonin, 5-Hydroxytryptamine Receptor 7 (5HT7), HTR7 (gene 3363) (UniProt P34969); experiment: NVS_GPCR_h5HT7: NovaScreen (NVS) G Protein-Coupled Receptor Assay for human Serotonin, 5-Hydroxytryptamine Receptor 7 (5HT7) (AID 2283255);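 also: hits reduce specific radioligand binding relative to DMSO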
Outline: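 Radioligand displacement on membranes from CHO cells expressing human 5HT7, 1 h incubation, filter-based scintillation counting. Primary screen used a single 25 uM concentration in duplicate; actives were followed up in concentration series.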

[8] = molecular target: human Adenosine A2a Receptor (AdoRA2a), ADORA2A (gene 135) (UniProt P29274); experiment: NVS_GPCR_hAdoRA2a: NovaScreen (NVS) G Protein-Coupled Receptor Assay for human Adenosine A2a Receptor (AdoRA2a) (AID 2283256)
Outline: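 Cell-free radioligand binding on membranes from HEK293 expressing the receptor; competitive displacement read 1.5 h after dosing by filter-based scintillation counting. Primary screen in duplicate at 25 uM; actives followed in concentration series, with DMSO as baseline.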

[9] = NVS_GPCR_bNPY_NonSelective: NovaScreen (NVS) G Protein-Coupled Receptor Assay for bovine Neuropeptide Y (NPY) Receptor, Non-selective Binding (AID 2283245)
Outline: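 Bovine hippocampal membranes incubated 1 hour with radioligand and test chemical. Bound ligand measured by filter-based scintillation counting. Single-concentration screen at 25 uM in duplicate, then concentration-response up to 50 uM.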

[10] = molecular target: guinea pig Opioid, Kappa 1 Receptor (OpiateK), OPRK1 (gene 100135587) (UniProt P41144); experiment: NVS_GPCR_gOpiateK: NovaScreen (NVS) G Protein-Coupled Receptor Assay for guinea pig Opioid, Kappa 1 Receptor (OpiateK) (AID 2283252);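 also: radioligand displacement from kappa opioid receptor in guinea pig cerebellar membranes; active means reduced radioligand binding relative to DMSO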
Outline: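 Signal is scintillation counts of filter-trapped radioligand bound to guinea pig cerebellar membrane receptor, measured 2 hours post-dosing. Activity is loss of binding versus DMSO, first at 25 uM in duplicate, then as concentration series for actives.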

[11] = molecular target: human Adenosine A1 Receptor (AdoRA1), ADORA1 (gene 134) (UniProt P30542); experiment: NVS_GPCR_hAdoRA1: NovaScreen (NVS) G Protein-Coupled Receptor Assay for human Adenosine A1 Receptor (AdoRA1) (AID 2283254)
Outline: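 Each chemical is first tested twice at 25 uM, actives later in dilution series, against a radioligand bound to human cortex membranes; after 1 h, filter-retained counts are compared with DMSO controls, lower signal indicating displacement.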

[12] = molecular target: human Serotonin, 5-Hydroxytryptamine Receptor 5A (5HT5A), HTR5A (gene 3361) (UniProt P47898); experiment: NVS_GPCR_h5HT5A: NovaScreen (NVS) G Protein-Coupled Receptor Assay for human Serotonin, 5-Hydroxytryptamine Receptor 5A (5HT5A) (AID 2283251)
Outline: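 Cell-free radioligand displacement binding on HEK293-derived membrane protein, 1 h incubation, filter-based scintillation counting. Primary screen in duplicate at 25 uM, actives followed in concentration series; loss of signal fitted versus DMSO.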

[13] = molecular target: human Serotonin, 5-Hydroxytryptamine Receptor 6 (5HT6), HTR6 (gene 3362) (UniProt P50406); experiment: NVS_GPCR_h5HT6: NovaScreen (NVS) G Protein-Coupled Receptor Assay for human Serotonin, 5-Hydroxytryptamine Receptor 6 (5HT6) (AID 2283253)
Outline: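 Radioligand binding to 5HT6 in HEK293-derived membranes, cell-free, 1 h after dosing; bound ligand measured by filter-based scintillation counting. Primary screen in duplicate at 25 uM; actives retested in concentration series.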

[14] = molecular target: Adenosine receptor A1 (Bos taurus) (UniProt P28190); experiment: NVS_GPCR_bAdoR_NonSelective: NovaScreen (NVS) G Protein-Coupled Receptor Assay for bovine Adenosine Receptor (AdoR), Non-selective Binding (AID 2283244)
Outline: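 Bovine striatal membranes, radioligand displacement binding, 1 h after dosing, filter-based scintillation counting. Screened in duplicate at 25 uM, then concentration-response up to 50 uM; loss of specific binding relative to DMSO.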

[15] = molecular target: bovine Dopamine Receptor (DR), Non-selective Binding, DRD1 (gene 281125) (UniProt Q95136); experiment: NVS_GPCR_bDR_NonSelective: NovaScreen (NVS) G Protein-Coupled Receptor Assay for bovine Dopamine Receptor (DR), Non-selective Binding (AID 2283241)
Outline: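 Bovine striatal membranes; radioligand displacement read by filtration and scintillation counting 1 h after dosing, loss of signal vs DMSO. Screened in duplicate at 25 uM, then concentration-response for hits.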

[16] = molecular target: rat Constitutive Nitric Oxide Synthase (CNOS), Nos1 (gene 24598) (UniProt P29476); experiment: NVS_ENZ_rCNOS: NovaScreen (NVS) Enzymatic Assay for rat Constitutive Nitric Oxide Synthase (CNOS) (AID 2283236)
Outline: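 Enzyme activity in rat brain membrane preparation, read 1 h after dosing by filter-based radiometric scintillation counting. Primary screen in duplicate at 25 uM; actives (e.g., ≥30% inhibition) then run in concentration-response up to 50 uM.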

[17] = tested on: guinea pig Muscarinic, Peripheral (Mperiperal) Receptor, Non-selective Binding, gene 100379235; experiment: NVS_GPCR_gMPeripheral_NonSelective: NovaScreen (NVS) G Protein-Coupled Receptor Assay for guinea pig Muscarinic, Peripheral (Mperiperal) Receptor, Non-selective Binding (AID 2283250)
Outline: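 Guinea pig bladder membranes, radioligand binding read 1 h after dosing by filter scintillation counting; loss of signal vs DMSO. Primary duplicate screen at 25 uM, then concentration-response up to 50 uM.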

Chain of human Serotonin, 5-Hydroxytryptamine Receptor 6 (5HT6), HTR6 (gene 3362) (P50406 whole entry, looked up): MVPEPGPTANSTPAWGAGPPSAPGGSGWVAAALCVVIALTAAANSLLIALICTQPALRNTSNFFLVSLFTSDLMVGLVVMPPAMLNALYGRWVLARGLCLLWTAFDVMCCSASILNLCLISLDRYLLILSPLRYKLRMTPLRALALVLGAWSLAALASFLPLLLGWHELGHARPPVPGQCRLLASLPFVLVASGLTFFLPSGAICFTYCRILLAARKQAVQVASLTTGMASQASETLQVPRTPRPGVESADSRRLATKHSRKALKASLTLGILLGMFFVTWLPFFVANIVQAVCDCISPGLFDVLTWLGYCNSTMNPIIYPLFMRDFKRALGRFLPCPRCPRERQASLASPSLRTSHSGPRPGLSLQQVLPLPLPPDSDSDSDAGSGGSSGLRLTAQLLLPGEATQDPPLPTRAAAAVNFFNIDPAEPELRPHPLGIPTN
Chain of human Vascular Endothelial Growth Factor Receptor 2 (VEGFR2), KDR (gene 3791) (P35968 whole entry, looked up): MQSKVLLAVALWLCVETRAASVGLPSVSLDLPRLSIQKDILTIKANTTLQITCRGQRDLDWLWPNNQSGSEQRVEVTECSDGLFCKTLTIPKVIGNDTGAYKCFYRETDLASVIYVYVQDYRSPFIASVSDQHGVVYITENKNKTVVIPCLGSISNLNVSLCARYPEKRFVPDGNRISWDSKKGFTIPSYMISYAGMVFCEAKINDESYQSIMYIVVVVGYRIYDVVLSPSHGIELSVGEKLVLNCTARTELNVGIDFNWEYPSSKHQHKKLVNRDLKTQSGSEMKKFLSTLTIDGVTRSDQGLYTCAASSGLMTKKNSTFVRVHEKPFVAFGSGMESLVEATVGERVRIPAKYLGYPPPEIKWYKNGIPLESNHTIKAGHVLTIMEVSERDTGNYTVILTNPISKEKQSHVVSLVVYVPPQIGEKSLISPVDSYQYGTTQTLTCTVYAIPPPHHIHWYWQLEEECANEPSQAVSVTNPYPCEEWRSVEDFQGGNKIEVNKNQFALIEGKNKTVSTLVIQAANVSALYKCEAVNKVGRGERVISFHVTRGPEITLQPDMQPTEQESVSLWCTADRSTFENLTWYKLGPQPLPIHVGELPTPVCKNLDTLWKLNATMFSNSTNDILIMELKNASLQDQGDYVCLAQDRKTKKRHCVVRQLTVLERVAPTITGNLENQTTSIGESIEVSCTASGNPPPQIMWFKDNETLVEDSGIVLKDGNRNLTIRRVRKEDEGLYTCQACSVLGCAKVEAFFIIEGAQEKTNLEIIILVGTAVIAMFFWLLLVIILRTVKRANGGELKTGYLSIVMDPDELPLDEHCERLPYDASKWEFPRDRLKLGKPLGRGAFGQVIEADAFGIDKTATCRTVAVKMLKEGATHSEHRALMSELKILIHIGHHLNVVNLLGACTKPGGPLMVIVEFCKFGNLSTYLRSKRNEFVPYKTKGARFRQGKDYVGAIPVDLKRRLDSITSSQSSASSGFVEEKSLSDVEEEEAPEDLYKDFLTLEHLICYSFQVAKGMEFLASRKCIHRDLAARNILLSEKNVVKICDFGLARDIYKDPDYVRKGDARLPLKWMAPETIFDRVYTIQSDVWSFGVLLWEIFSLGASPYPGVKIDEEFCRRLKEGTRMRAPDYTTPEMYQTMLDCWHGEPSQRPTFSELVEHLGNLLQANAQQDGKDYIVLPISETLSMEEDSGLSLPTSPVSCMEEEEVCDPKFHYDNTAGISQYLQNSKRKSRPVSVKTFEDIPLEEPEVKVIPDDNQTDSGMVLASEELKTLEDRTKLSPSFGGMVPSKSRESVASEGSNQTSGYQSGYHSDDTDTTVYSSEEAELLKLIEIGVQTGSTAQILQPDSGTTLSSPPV
Chain of human Adenosine A1 Receptor (AdoRA1), ADORA1 (gene 134) (P30542 whole entry, looked up): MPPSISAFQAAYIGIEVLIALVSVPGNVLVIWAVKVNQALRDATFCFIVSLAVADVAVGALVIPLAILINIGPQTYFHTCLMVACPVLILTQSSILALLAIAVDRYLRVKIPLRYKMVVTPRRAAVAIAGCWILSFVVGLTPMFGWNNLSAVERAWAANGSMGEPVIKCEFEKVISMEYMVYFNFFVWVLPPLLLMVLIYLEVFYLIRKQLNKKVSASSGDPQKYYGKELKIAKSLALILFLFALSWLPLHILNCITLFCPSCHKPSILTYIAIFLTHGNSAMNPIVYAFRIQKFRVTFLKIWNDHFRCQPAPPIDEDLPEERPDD
Chain of human Serotonin, 5-Hydroxytryptamine Receptor 7 (5HT7), HTR7 (gene 3363) (P34969 whole entry, looked up): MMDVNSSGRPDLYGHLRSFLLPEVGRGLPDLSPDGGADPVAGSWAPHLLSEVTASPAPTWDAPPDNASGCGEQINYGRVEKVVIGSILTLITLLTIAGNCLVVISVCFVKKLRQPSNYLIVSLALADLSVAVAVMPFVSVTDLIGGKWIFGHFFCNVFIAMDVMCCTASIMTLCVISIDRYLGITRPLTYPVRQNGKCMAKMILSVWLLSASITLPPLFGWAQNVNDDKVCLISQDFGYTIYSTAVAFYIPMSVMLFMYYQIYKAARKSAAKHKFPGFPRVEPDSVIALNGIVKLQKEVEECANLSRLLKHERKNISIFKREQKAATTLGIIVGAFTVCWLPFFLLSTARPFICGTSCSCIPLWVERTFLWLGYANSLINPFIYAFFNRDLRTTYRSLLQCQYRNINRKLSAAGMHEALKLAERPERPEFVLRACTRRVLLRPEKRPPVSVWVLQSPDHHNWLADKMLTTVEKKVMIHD
Chain of sheep Cyclooxygenase-1 (Cox1), PTGS1 (gene 443551) (P05979 whole entry, looked up): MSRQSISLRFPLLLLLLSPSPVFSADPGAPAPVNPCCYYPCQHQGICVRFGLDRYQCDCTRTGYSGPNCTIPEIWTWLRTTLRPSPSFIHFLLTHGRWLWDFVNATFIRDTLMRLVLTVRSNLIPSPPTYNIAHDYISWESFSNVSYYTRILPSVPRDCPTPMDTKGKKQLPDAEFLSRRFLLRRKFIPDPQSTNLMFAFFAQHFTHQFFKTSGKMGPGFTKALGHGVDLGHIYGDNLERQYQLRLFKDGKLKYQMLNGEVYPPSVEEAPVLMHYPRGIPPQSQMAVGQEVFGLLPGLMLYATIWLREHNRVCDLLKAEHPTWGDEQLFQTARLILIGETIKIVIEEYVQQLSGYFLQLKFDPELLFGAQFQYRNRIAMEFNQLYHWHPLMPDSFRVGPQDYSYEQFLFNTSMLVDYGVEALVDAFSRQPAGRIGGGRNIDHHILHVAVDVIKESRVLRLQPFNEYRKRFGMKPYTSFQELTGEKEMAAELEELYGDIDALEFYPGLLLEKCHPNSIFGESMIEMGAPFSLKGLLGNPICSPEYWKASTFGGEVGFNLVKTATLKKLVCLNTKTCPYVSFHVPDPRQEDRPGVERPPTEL
Chain of Adenosine receptor A1 (Bos taurus) (P28190 whole entry, looked up): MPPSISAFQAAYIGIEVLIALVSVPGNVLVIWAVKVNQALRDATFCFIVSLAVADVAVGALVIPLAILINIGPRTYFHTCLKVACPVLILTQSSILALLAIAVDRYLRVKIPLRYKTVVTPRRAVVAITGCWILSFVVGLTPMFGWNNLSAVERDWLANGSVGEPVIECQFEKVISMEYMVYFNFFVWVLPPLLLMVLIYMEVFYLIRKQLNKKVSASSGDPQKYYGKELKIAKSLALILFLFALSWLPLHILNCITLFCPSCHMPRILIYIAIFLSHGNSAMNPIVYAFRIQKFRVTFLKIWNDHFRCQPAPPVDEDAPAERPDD
Chain of human Serotonin, 5-Hydroxytryptamine Receptor 2A (5HT2A), HTR2A (gene 3356) (P28223 whole entry, looked up): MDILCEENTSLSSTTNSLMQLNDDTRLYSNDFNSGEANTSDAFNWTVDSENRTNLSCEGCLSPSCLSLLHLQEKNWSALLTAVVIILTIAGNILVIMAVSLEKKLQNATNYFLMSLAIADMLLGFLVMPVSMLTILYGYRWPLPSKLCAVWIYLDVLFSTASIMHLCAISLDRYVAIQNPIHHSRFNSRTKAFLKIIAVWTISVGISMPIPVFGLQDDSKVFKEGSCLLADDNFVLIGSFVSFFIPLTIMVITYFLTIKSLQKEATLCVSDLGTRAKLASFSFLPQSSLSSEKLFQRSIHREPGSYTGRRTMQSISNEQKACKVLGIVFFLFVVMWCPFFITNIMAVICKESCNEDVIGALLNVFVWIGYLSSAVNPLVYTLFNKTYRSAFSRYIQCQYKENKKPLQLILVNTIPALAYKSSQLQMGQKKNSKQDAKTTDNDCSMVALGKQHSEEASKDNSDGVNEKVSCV
Chain of human Adenosine A2a Receptor (AdoRA2a), ADORA2A (gene 135) (P29274 whole entry, looked up): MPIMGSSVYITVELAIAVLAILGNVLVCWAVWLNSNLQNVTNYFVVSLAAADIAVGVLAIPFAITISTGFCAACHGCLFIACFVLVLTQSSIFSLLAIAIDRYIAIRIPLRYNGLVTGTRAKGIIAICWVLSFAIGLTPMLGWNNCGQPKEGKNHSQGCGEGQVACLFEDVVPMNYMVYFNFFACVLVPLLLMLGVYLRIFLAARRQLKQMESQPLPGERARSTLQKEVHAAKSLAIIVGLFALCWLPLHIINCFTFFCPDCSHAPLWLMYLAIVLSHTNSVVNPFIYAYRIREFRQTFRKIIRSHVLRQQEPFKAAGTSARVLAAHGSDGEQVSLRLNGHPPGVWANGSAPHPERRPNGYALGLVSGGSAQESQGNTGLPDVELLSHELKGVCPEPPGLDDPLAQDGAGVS
Chain of guinea pig Opioid, Kappa 1 Receptor (OpiateK), OPRK1 (gene 100135587) (P41144 whole entry, looked up): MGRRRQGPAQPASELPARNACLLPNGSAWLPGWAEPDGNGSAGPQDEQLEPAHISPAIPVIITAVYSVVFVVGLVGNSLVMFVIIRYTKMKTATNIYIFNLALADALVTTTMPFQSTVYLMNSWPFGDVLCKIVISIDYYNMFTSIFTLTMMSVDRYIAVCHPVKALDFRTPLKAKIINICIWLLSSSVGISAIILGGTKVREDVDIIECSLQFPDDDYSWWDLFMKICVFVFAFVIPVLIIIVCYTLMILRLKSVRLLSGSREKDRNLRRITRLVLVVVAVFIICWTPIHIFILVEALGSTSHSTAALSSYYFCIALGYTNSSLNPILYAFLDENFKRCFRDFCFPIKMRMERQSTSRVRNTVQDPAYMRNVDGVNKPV

Q: Which AC50 [1] does the source give for `S=C(S)NCCNC(=S)S.[Mn+2].[S-]C([S-])=NCCN=C([S-])[S-].[Zn+2]` here?
A: Its AC50 is 2.42 µM (active) and 1.31 µM (active).

Q: What about the AC50 [2] of the same compound?
A: The AC50 was 4.23 µM (active) and 3.35 µM (active).

Q: And the AC50 [3]?
A: Its AC50 is 12.5 µM (active).

Q: What about the AC50 [4] of the same compound?
A: Its AC50 is 21.1 µM (active).

Q: What about the outcome [5] of the same compound?
A: The outcome was “inactive”.

Q: What about the outcome [6] of the same compound?
A: The outcome was “inactive”.

Q: And the AC50 [7]?
A: The AC50 was 2.48 µM (active) and 5.86 µM (active) and 2.62 µM (active).

Q: What about the outcome [7] of the same compound?
A: Its outcome is “inactive”.

Q: With `CCCOC(=O)c1ccc(C(=O)OCCC)nc1` as the compound, how does the AC50 [8] read?
A: The AC50 was 15.2 µM (active).

Q: With `CC(C)(C)[C@@H](O)[C@@H](Cc1ccc(Cl)cc1)n1cncn1` as the compound, how does the AC50 [9] read?
A: The AC50 was 46.6 µM (active).

Q: What about the outcome [10] of the same compound?
A: Its outcome is “inactive”.

Q: Which outcome [11] does the source give for `CCCCCOC(=O)COc1cc(N2C(=O)C3=C(CCCC3)C2=O)c(F)cc1Cl` here?
A: The outcome was “inactive”.

Q: For `Oc1ccc(C(c2ccc(O)cc2)C(Cl)(Cl)Cl)cc1`, which AC50 [12] is on record?
A: Its AC50 is 6.9 µM (active).

Q: And the AC50 [13]?
A: The AC50 was 0.18 µM (active).

Q: And the outcome [11]?
A: The outcome was “inactive”.

Q: And the AC50 [7]?
A: The AC50 was 6.91 µM (active).

Q: Which outcome [7] does the source give for `CCCCCCC(C)OC(=O)COc1nc(F)c(Cl)c(N)c1Cl` (configuration not stated) here?
A: The outcome was “inactive”.

Q: Which AC50 [2] does the source give for `O=C(c1ccc(O)cc1O)c1ccc(O)cc1O` here?
A: Its AC50 is 14.6 µM (active).

Q: What about the AC50 [14] of the same compound?
A: The AC50 was 3.39 µM (active).

Q: And the AC50 [13]?
A: The AC50 was 4.96 µM (active).

Q: What about the AC50 [11] of the same compound?
A: Its AC50 is 11 µM (active).

Q: And the outcome [8]?
A: The outcome was “inactive”.

Q: Which outcome [5] does the source give for `CCCN(CCC)c1c([N+](=O)[O-])cc(C(F)(F)F)c(N)c1[N+](=O)[O-]` here?
A: Its outcome is “inactive”.

Q: What about the outcome [15] of the same compound?
A: The outcome was “inactive”.

Q: What about the outcome [14] of the same compound?
A: Its outcome is “inactive”.

Q: For `Cc1nn(C)c(Oc2ccccc2)c1C=NOCc1ccc(C(=O)OC(C)(C)C)cc1`, which AC50 [7] is on record?
A: Its AC50 is 6.64 µM (active).

Q: For `CCCCOC(=O)[C@@H](C)Oc1ccc(Oc2ccc(C(F)(F)F)cn2)cc1`, which outcome [7] is on record?
A: The outcome was “inactive”.

Q: Which results are given for `N#CSCSc1nc2ccccc2s1`?
A: outcome [2]: inactive; AC50 [16]: 6.64 µM (active); outcome [5]: inactive; outcome [6]: inactive; AC50 [17]: 7.3 µM (active)

Q: With `N[C@@H](Cc1cc(I)c(Oc2ccc(O)c(I)c2)c(I)c1)C(=O)O` as the compound, how does the AC50 [2] read?
A: The AC50 was 6.72 µM (active).

Q: What about the AC50 [14] of the same compound?
A: Its AC50 is 3.2 µM (active).

Q: What about the AC50 [13] of the same compound?
A: Its AC50 is 6.06 µM (active).

Q: And the AC50 [11]?
A: The AC50 was 0.554 µM (active).

Q: With `COC(=O)c1ccc(CNS(C)(=O)=O)cc1S(=O)(=O)NC(=O)Nc1nc(OC)cc(OC)n1` as the compound, how does the AC50 [16] read?
A: The AC50 was 7.99 µM (active).
